Several values for one entry are separate records, joined by “and”; a condition that tells them apart may be missing. Equal values may be shown once. In all, about 5,500 compounds went through this assay and about 2,000 (36%) were called active. Not shown: some 18% with an inconclusive outcome. Rule as the data show it: active = normalized growth mostly below about 0.91 (no sharp cut-off); inconclusive = no clear call, values can overlap the other calls; inactive = mostly above about 0.92. Some of the results follow.
Experiment: chemical genetic growth profiling, strain panel (AID 1159580);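 also: tested at 20 µM; growth read once vehicle control cultures reached saturation at 30 °C; 1 = growth at the plate median or of vehicle wells; lower values mean less growth of the strain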
Details: S. cerevisiae deletion strains, growth OD

Measured: normalized growth

CC[N+](CC)(CC)CCOc1cccc(OCC[N+](CC)(CC)CC)c1OCC[N+](CC)(CC)CC
active: locus YDR392W, strain spt3, stronger effect = lower value 0.673
inactive: locus YAL013W, strain DEP1, stronger effect = lower value 1.01 | locus YAL021C, strain ccr4, stronger effect = lower value 1.02 | locus YAL026C, strain drs2, stronger effect = lower value 1.01 | locus YAL030W, strain snc1, stronger effect = lower value 1.02 | locus YAL040C, strain CLN3, stronger effect = lower value 1.01 | locus YBL061C, strain skt5, stronger effect = lower value 1.02 | locus YBR009C, strain hhf1, stronger effect = lower value 1 | locus YBR021W, strain FUR4, stronger effect = lower value 1.01 | locus YBR023C, strain chs3, stronger effect = lower value 1.02 | locus YBR171W, strain sec66, stronger effect = lower value 1.02 | locus YBR229C, strain ROT2, stronger effect = lower value 1.01 | locus YBR231C, strain swc5, stronger effect = lower value 0.958 | locus YBR279W, strain paf1, stronger effect = lower value 1.03 | locus YCL011C, strain gbp2, stronger effect = lower value 1.02 | locus YCL016C, strain dcc1, stronger effect = lower value 1.02 | locus YCL029C, strain bik1, stronger effect = lower value 1 | locus YCL061C, strain MRC1 (second series), stronger effect = lower value 0.999 | locus YCL061C, strain MRC1, stronger effect = lower value 1.01 | locus YCL069W, strain vba3, stronger effect = lower value 1.01 | locus YCR088W, strain abp1, stronger effect = lower value 1.02 | locus YDL005C, strain med2, stronger effect = lower value 1.03 | locus YDL035C, strain GPR1, stronger effect = lower value 1 | locus YDL040C, strain nat1, stronger effect = lower value 1.01 | locus YDL074C, strain BRE1, stronger effect = lower value 1.02 | locus YDL101C, strain DUN1, stronger effect = lower value 1.01 | locus YDL134C, strain PPH21, stronger effect = lower value 1 | locus YDL185W, strain tfp1, stronger effect = lower value 1.02 | locus YDL192W, strain arf1, stronger effect = lower value 1.01 | locus YDR001C, strain nth1, stronger effect = lower value 1.01 | locus YDR069C, strain doa4, stronger effect = lower value 0.999 | locus YDR101C, strain arx1, stronger effect = lower value 0.996 | locus YDR137W, strain rgp1, stronger effect = lower value 1.05 | locus YDR150W, strain NUM1, stronger effect = lower value 0.995 | locus YDR159W, strain sac3, stronger effect = lower value 0.965 | locus YDR162C, strain NBP2, stronger effect = lower value 1.01 | locus YDR195W, strain ref2 0.983 | locus YDR297W, strain sur2, stronger effect = lower value 1.01 | locus YDR318W, strain mcm21, stronger effect = lower value 1.01 | locus YDR334W, strain swr1, stronger effect = lower value 1.01 | locus YDR335W, strain msn5, stronger effect = lower value 1.01 | locus YDR363W, strain ESC2, stronger effect = lower value 1.02 | locus YDR388W, stronger effect = lower value 1.01 | locus YDR502C, strain sam2, stronger effect = lower value 1 | locus YEL003W, strain gim4, stronger effect = lower value 1.01 | locus YEL037C, strain rad23, stronger effect = lower value 1.01 | locus YEL061C, strain CIN8 (second series), stronger effect = lower value 1.01 | locus YEL061C, strain CIN8, stronger effect = lower value 1.01 | locus YER002W, strain NOP16, stronger effect = lower value 0.986 | locus YER015W, strain faa2, stronger effect = lower value 0.994 | locus YER016W, strain bim1, stronger effect = lower value 0.984 | locus YER110C, stronger effect = lower value 1.01 | locus YER111C, strain swi4, stronger effect = lower value 1.02 | locus YER155C, strain BEM2 (second series), stronger effect = lower value 0.914 | locus YER155C, strain BEM2, stronger effect = lower value 1.02 | locus YER167W, strain BCK2, stronger effect = lower value 1.01 | locus YFR010W, strain ubp6, stronger effect = lower value 1.01 | locus YGL078C, strain dbp3, stronger effect = lower value 1 | locus YGL086W, strain mad1, stronger effect = lower value 0.98 | locus YGL167C, strain pmr1, stronger effect = lower value 1.02 | locus YGL173C, strain kem1, stronger effect = lower value 1.01 | locus YGL227W, strain vid30, stronger effect = lower value 1.03 | locus YGL240W, strain doc1, stronger effect = lower value 0.994 | locus YGL248W, strain PDE1, stronger effect = lower value 1.01 | locus YGL253W, strain hxk2, stronger effect = lower value 1.01 | locus YGR135W, strain pre9, stronger effect = lower value 1.03 | locus YGR229C, strain SMI1, stronger effect = lower value 1.05 | locus YGR252W, strain gcn5, stronger effect = lower value 0.969 | locus YHR013C, strain ard1, stronger effect = lower value 1.02 | locus YHR027C, strain rpn1, stronger effect = lower value 1.01 | locus YHR030C, strain SLT2, stronger effect = lower value 1 and 1.01 | locus YHR079C, strain IRE1 (second series), stronger effect = lower value 1.02 | locus YHR079C, strain IRE1, stronger effect = lower value 1.03 | locus YHR094C, strain hxt1, stronger effect = lower value 1.01 | locus YHR129C, strain ARP1, stronger effect = lower value 1 | locus YHR142W, strain chs7, stronger effect = lower value 1.02 | locus YHR200W, strain rpn10, stronger effect = lower value 1.02 | locus YIL066C, strain RNR3, stronger effect = lower value 1.01 | locus YIL073C, strain SPO22, stronger effect = lower value 1.05 | locus YIL125W, strain kgd1, stronger effect = lower value 1.01 | locus YIR030C, strain dcg1, stronger effect = lower value 1.01 | locus YJL092W, strain hpr5, stronger effect = lower value 1.02 | locus YJL095W, strain BCK1 (second series), stronger effect = lower value 1.02 | locus YJL095W, strain BCK1, stronger effect = lower value 1.02 and 0.997 | locus YJL115W, strain asf1, stronger effect = lower value 1.02 | locus YJL129C, strain trk1, stronger effect = lower value 1.01 | locus YJL134W, strain LCB3, stronger effect = lower value 1.01 | locus YJL154C, strain vps35, stronger effect = lower value 1.01 | locus YJL164C, strain tpk1, stronger effect = lower value 1.03 | locus YJL166W, strain qcr8, stronger effect = lower value 1.03 | locus YJL168C, strain set2, stronger effect = lower value 1.01 | locus YJL187C, strain SWE1 (second series), stronger effect = lower value 1.01 | locus YJL187C, strain SWE1, stronger effect = lower value 1.02 | locus YJR043C, strain POL32, stronger effect = lower value 1.01
